The term AC50 denotes the concentration giving half of the maximal activity seen.

Here are results for 4 molecules from PubChem BioAssay (EPA / NIEHS).

The source made the active and inactive calls. Rule for the calls: active = hit-call score of the fitted dose curve at least 0.9, where 1 is the maximum; inactive = score below 0.9.

A short description of experiment [1]: BSK_hDFCGF_SRB: Viability Assessment in the BioMAP Diversity Plus: hDFCGF Assay (AID 2283061).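 Note: cells exposed to compound for 24 h before the read.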 The conditions noted are these: primary human foreskin fibroblasts. In outline: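 Readout is SRB absorbance at 560 nm, reflecting total protein in parallel cultures of human foreskin fibroblasts harvested 24 h after chemical dosing. Activity was fitted bidirectionally relative to DMSO.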

Read-out in experiment [2]: TIMP metallopeptidase inhibitor 1 (TIMP1), TIMP1 (gene 7076)
The experiment can be described thus: BSK_hDFCGF_TIMP1: BioMAP Diversity Plus: hDFCGF Assay for TIMP metallopeptidase inhibitor 1 (TIMP1) Biomarker Activity (AID 2283062). The following applies: primary human foreskin fibroblasts; actives raise or lower the signal. Summed up: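 Human skin fibroblasts (primary), hDFCGF system; compound exposure 24 h; TIMP-1 by ELISA; bidirectional fit vs DMSO negative control; overt cytotoxicity by SRB in parallel wells.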

Read-out in experiment [3]: Monokine induced gamma interferon (MIG), CXCL9 (gene 4283)
In words: BSK_hDFCGF_MIG: BioMAP Diversity Plus: hDFCGF Assay for Monokine induced gamma interferon (MIG) Biomarker Activity (AID 2283063). The conditions noted are these: primary human foreskin fibroblasts; actives raise or lower the signal. In outline: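 Chemicals were added to primary human foreskin fibroblast cultures, which were sampled 24 h later. MIG levels were then quantified by ELISA and responses fitted in both directions relative to DMSO.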

Read-out in experiment [4]: Matrix Metallopeptidase 1 (MMP1), MMP1 (gene 4312)
The experiment can be described thus: BSK_hDFCGF_MMP1: BioMAP Diversity Plus: hDFCGF Assay for Matrix Metallopeptidase 1 (MMP1) Biomarker Activity (AID 2283064). The conditions noted are these: primary human foreskin fibroblasts; actives raise or lower the signal. In outline: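 MMP1 levels quantified by ELISA 24 h after dosing human dermal fibroblast cultures, with parallel SRB total-protein staining for overt cytotoxicity. Data fitted in both directions against DMSO baseline.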

Read-out in experiment [5]: Vascular cell adhesion molecule 1 (VCAM1), VCAM1 (gene 7412)
The experiment can be described thus: BSK_hDFCGF_VCAM1: BioMAP Diversity Plus: hDFCGF Assay for Vascular cell adhesion molecule 1 (VCAM1) Biomarker Activity (AID 2283065). The following applies: primary human foreskin fibroblasts; actives raise or lower the signal. Summed up: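 Human foreskin fibroblast primary cells, chemical exposure 24 h; VCAM-1 by ELISA; bidirectional fit, DMSO = negative control/baseline.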

Read-out in experiment [6]: Plasminogen activator inhibitor-1 (PAI1), SERPINE1 (gene 5054)
The experiment can be described thus: BSK_hDFCGF_PAI1: BioMAP Diversity Plus: hDFCGF Assay for Plasminogen activator inhibitor-1 (PAI1) Biomarker Activity (AID 2283066). The following applies: primary human foreskin fibroblasts; actives raise or lower the signal. In outline: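 PAI-1 levels in human dermal foreskin fibroblasts were quantified by ELISA 24 h after dosing, with gain or loss analysed against DMSO. Overt cytotoxicity was checked by sulforhodamine B total-protein staining in parallel cultures.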

Read-out in experiment [7]: Intercellular Adhesion Molecule 1 (ICAM1), ICAM1 (gene 3383)
The experiment can be described thus: BSK_KF3CT_ICAM1: BioMAP Diversity Plus: KF3CT Assay for Intercellular Adhesion Molecule 1 (ICAM1) Biomarker Activity (AID 2283067). The following applies: primary human keratinocytes with fibroblasts; actives raise or lower the signal. Summed up: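 ICAM-1 levels are measured by ELISA 24 h after dosing a primary human co-culture of keratinocytes and foreskin fibroblasts. Activity in either direction is fitted relative to DMSO vehicle.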

Read-out in experiment [8]: Interferon-gamma inducible Protein 10 (IP10), CXCL10 (gene 3627)
In words: BSK_KF3CT_IP10: BioMAP Diversity Plus: KF3CT Assay for Interferon-gamma inducible Protein 10 (IP10) Biomarker Activity (AID 2283068). The following applies: primary human keratinocytes with fibroblasts; actives raise or lower the signal. Summed up: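 Signal is secreted/surface IP-10 by ELISA in a human primary skin co-culture of keratinocytes and foreskin fibroblasts, taken 24 h post-dosing; DMSO served as negative control.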

Read-out in experiment [9]: Interleukin-1 alpha (IL1a), IL1A (gene 3552)
The experiment can be described thus: BSK_KF3CT_IL1a: BioMAP Diversity Plus: KF3CT Assay for Interleukin-1 alpha (IL1a) Biomarker Activity (AID 2283070). The conditions noted are these: primary human keratinocytes with fibroblasts; actives raise or lower the signal. In outline:
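IL-1a was detected by ELISA 24 h after chemical treatment of a co-culture of human skin keratinocytes and foreskin fibroblasts. Gain or loss of signal was fitted against the DMSO baseline.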

Read-out in experiment [10]: TIMP metallopeptidase inhibitor 2 (TIMP2), TIMP2 (gene 7077)
The experiment can be described thus: BSK_KF3CT_TIMP2: BioMAP Diversity Plus: KF3CT Assay for TIMP metallopeptidase inhibitor 2 (TIMP2) Biomarker Activity (AID 2283071). The conditions noted are these: primary human keratinocytes with fibroblasts; actives raise or lower the signal. In outline:
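TIMP-2 measured by ELISA at 24 h in human keratinocyte/fibroblast primary co-cultures exposed to chemicals. Both increases and decreases were fitted against DMSO. Parallel cultures were stained with SRB for total protein as an overt-cytotoxicity check.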

Read-out in experiment [11]: Transforming growth factor beta 1 (TGFb1), TGFB1 (gene 7040)
In words: BSK_KF3CT_TGFb1: BioMAP Diversity Plus: KF3CT Assay for Transforming growth factor beta 1 (TGFb1) Biomarker Activity (AID 2283072). The conditions noted are these: primary human keratinocytes with fibroblasts; actives raise or lower the signal. In outline:
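ELISA quantifies TGF-b1 at 24 h post-dose in a primary human skin co-culture of keratinocytes and fibroblasts, with gain or loss judged against DMSO. Parallel SRB total-protein staining flags overt cytotoxicity.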

Read-out in experiment [12]: C-C motif chemokine 2 (Homo sapiens) (UniProt P13500)
In words: BSK_KF3CT_MCP1: BioMAP Diversity Plus: KF3CT Assay for Monocyte Chemoattractant Protein 1 (MCP1/CCL2) Biomarker Activity (AID 2283073). The following applies: primary human keratinocytes with fibroblasts; actives raise or lower the signal. Summed up:
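ELISA readout of MCP-1 after 24 h chemical dosing of a human skin primary co-culture of keratinocytes and foreskin fibroblasts. Activity was fitted in both directions against DMSO.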

Read-out in experiment [13]: Matrix Metallopeptidase 9 (MMP9), MMP9 (gene 4318)
The experiment can be described thus: BSK_KF3CT_MMP9: BioMAP Diversity Plus: KF3CT Assay for Matrix Metallopeptidase 9 (MMP9) Biomarker Activity (AID 2283074).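 For AC50: MMP9 protein level quantified by ELISA in the co-culture.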 The conditions noted are these: primary human keratinocytes with fibroblasts; actives raise or lower the signal. Summed up:
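MMP-9 quantified by ELISA after 24 h chemical treatment of primary human skin keratinocyte/fibroblast co-cultures; gain or loss fitted against DMSO, with parallel SRB staining (0.1% SRB, 560 nm) for overt cytotoxicity.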

Read-out in experiment [14]: urokinase plasminogen activator (uPA), PLAU (gene 5328)
In words: BSK_KF3CT_uPA: BioMAP Diversity Plus: KF3CT Assay for urokinase plasminogen activator (uPA) Biomarker Activity (AID 2283075). The following applies: primary human keratinocytes with fibroblasts; actives raise or lower the signal. In outline:
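ELISA read-out of uPA 24 h after dosing human skin keratinocytes co-cultured with foreskin fibroblasts. Signal change fitted both ways relative to DMSO; sulforhodamine B on parallel cultures marks overt cytotoxicity.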

Read-out in experiment [15]: E-selectin (Homo sapiens) (UniProt P16581)
The experiment can be described thus: BSK_LPS_Eselectin: BioMAP Diversity Plus: LPS Assay for Eselectin Biomarker Activity (AID 2283077). The conditions noted are these: primary human HUVEC with PBMC; actives raise or lower the signal. Summed up: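 Primary human vascular co-culture (endothelium plus PBMC) was dosed with chemical, then E-selectin quantified by ELISA at 24 h. Endpoint values derive from bidirectional curve fitting relative to DMSO.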

Read-out in experiment [16]: Interleukin-8 (IL8), CXCL8 (gene 3576)
The experiment can be described thus: BSK_LPS_IL8: BioMAP Diversity Plus: LPS Assay for Interleukin-8 (IL8) Biomarker Activity (AID 2283078). The conditions noted are these: primary human HUVEC with PBMC; actives raise or lower the signal. In outline: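 Readout is IL-8 by ELISA, taken 24 h after compounds were added to LPS-stimulated endothelial/PBMC co-cultures. Both increases and decreases relative to DMSO control were scored through bidirectional fitting.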

The nature of experiment [17]: BSK_LPS_SRB: Viability Assessment in the BioMAP Diversity Plus: LPS Assay (AID 2283079).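 Note: total protein by sulforhodamine B absorbance as a cytotoxicity measure; measured one day after compound addition; fitted in both directions against DMSO so loss or gain of signal counts.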 The conditions noted are these: primary human HUVEC with PBMC. In outline: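 Readout is SRB absorbance at 560 nm (0.1% stain, TCA-fixed parallel cultures) as a total-protein cytotoxicity measure. Cells: primary human umbilical vein endothelium plus peripheral blood mononuclear cells, 24 h after chemical exposure; DMSO served as baseline.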

Read-out in experiment [18]: Interleukin-1 alpha (IL1a), IL1A (gene 3552)
In words: BSK_LPS_IL1a: BioMAP Diversity Plus: LPS Assay for Interleukin-1 alpha (IL1a) Biomarker Activity (AID 2283080). The following applies: primary human HUVEC with PBMC; actives raise or lower the signal. In outline:
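ELISA read-out of IL-1 alpha from a human primary vascular co-culture (endothelium plus PBMC) under LPS, sampled 24 hours post-dosing. Activity was fitted in both directions relative to DMSO controls.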

A short description of experiment [19]: BSK_KF3CT_SRB: Viability Assessment in the BioMAP Diversity Plus: KF3CT Assay (AID 2283069).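 Note: read 24 h after compound addition.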 The conditions noted are these: primary human keratinocytes with fibroblasts. Summed up:
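Cytotoxicity was gauged by SRB staining (0.1% SRB, 10% TCA fixation, 560 nm) of parallel cultures at 24 h. The cells were primary human skin keratinocytes co-cultured with fibroblasts, and activity was fitted in both directions against DMSO.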

Read-out in the next experiment: CD40, CD40 (gene 958)
The experiment can be described thus: BSK_LPS_CD40: BioMAP Diversity Plus: LPS Assay for CD40 Biomarker Activity (AID 2283076). The conditions noted are these: primary human HUVEC with PBMC; actives raise or lower the signal. Summed up: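 Cells were dosed, incubated 24 h, then assayed for CD40 by ELISA. Gain or loss of signal was analysed relative to DMSO controls. The culture paired human umbilical vein endothelium with peripheral blood mononuclear cells.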

E-selectin (Homo sapiens), sequence (P16581 whole entry, looked up): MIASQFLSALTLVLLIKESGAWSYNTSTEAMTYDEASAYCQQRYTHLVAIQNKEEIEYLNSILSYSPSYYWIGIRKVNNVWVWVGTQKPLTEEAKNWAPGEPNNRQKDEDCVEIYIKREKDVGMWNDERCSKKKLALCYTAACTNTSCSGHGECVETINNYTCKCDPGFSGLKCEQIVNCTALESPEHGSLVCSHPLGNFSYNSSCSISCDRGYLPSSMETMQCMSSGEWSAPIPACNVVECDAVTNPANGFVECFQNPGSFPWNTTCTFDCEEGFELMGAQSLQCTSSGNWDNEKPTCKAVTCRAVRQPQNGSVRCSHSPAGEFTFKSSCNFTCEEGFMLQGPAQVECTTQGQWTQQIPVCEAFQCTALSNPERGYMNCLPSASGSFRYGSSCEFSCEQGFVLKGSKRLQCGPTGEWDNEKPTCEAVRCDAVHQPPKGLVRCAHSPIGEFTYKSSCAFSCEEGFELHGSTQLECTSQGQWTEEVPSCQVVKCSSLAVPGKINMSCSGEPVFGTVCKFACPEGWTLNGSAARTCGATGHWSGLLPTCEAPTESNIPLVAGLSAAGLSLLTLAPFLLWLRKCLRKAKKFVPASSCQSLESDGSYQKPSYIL

As for `Cc1cc(NC(=O)C(=O)O)cc(C)c1Oc1ccc(O)c2c1CCC2`, the result in experiment [1], in [2], in experiment [3], in experiment [4], in [5] and in experiment [6] was inactive. In addition, the result in experiment [7], in experiment [8], in experiment [9], in [10], in [11] and in experiment [12] was inactive. Besides, the outcome in experiment [13], in experiment [14], in experiment [15], in experiment [16], in experiment [17] and in experiment [18] was inactive.
For the molecule `CN1CCN(Cc2cc(-c3ccc4[nH]c(=O)oc4c3)co2)[C@@H](c2ccc(F)cc2)C1`, the AC50 in experiment [1] was 17.6 µM (active); in [6] it was 11.8 µM (active); in [13], 17.6 µM (active); in [17], 25.9 µM (active). Also, the result in experiment [2], in [3], in experiment [4], in experiment [5], in [7] and in experiment [8] was inactive. Also, the outcome in [19], in experiment [9], in experiment [10], in experiment [11], in experiment [12] and in [14] was inactive. Besides, the outcome with CD40, CD40 (gene 958) was “inactive”; in experiment [15] it was “inactive”; in experiment [16], “inactive”; in experiment [18], “inactive”.
Consider `CCCCCCCCCCCCCCCC`, for which the outcome in experiment [1], in [2], in [3], in experiment [4], in [5] and in [6] was inactive. The outcome in experiment [7], in experiment [8], in [9], in [11], in experiment [12] and in [13] was inactive. Moreover, the outcome in experiment [14], in [15], in [16], in experiment [17] and in experiment [18] was inactive.
In the case of `CC(=O)C(C)=CC1C(C)=CCCC1(C)C` (stereo not drawn), the result in [1], in [2], in experiment [3], in experiment [4], in experiment [5] and in [6] was inactive. The outcome in experiment [7], in experiment [8], in [9], in experiment [10], in experiment [12] and in experiment [13] was inactive. Moreover, the outcome in experiment [14] is “inactive”; in the experiment with CD40, CD40 (gene 958), “inactive”; in experiment [15] it was “inactive”; in experiment [16] it was “inactive”; in [17], “inactive”; in [18], “inactive”.
